Most compounds without a hit are left out; they make up all but 3.9% or so of the library.
aSyn 5UTR inh: MLPCN primary screen, SNCA 5' untranslated region; alpha-synuclein 5'UTR reporter, inhibitor activity; inhibition, % (tested at 7.5 µM); 0.82% of 300,000 active; in the data active = inhibition above about 60%;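 note: H4 neuroglioblastoma cells stably carrying SNCA 5'UTR luciferase fusion; 0% = DMSO wells and 100% = positive control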
TWEAK Fn14 block: TWEAK-Fn14 signaling inhibition | 2% of 360,000 active | TWEAK-stimulated Fn14 reporter cells, luciferase luminescence, 8 h | inhibition, % at 10 µM; in the data active = inhibition above about 50%
HSP90 refold inh: HSP90 refolding inhibition in rabbit reticulocyte lysate; inhibition, % at 5.6 µM; luciferase refolding luminescence, 3 h; 0.91% of 290,000 active; AID 1789;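 active = inhibition above the screen-wide mean plus 3 SD, computed separately per campaign, cut at about 16% in these data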;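 note: 0% = DMSO wells and 100% = 60 µM geldanamycin wells; inhibitors lower the luminescence because luciferase stays unfolded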
TROY signal inh: TROY signaling inhibition; Q293 LMP1-TROYcd NF-kB luciferase reporter, 4 h; AID 1347056; 0.98% of 360,000 active; inhibition, % at 10 µM;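 active = compounds whose plate-normalised and pattern-corrected inhibition of the luciferase reporter signal at the single screening dose is 50% or more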
HIF-2a block: inhibitors of HIF-2a; inhibition, % at 18.8 µM; 0.72% of 360,000 active; AID 624352; 786-0 RCC cells HIF-2a reporter, luciferase luminescence, overnight;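 active = inhibition of the luminescence signal of 40% or more relative to plate controls, in a single-dose primary screen at 18.75 µM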
TRAIL sens C8: sensitizes caspase-8 expressing cells to TRAIL; 1% of 360,000 active; inhibition (viability loss, TRAIL sensitization), % at 10 µM; NB7+C8 cells + TRAIL, ATPlite viability luminescence;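 active = compounds causing at least 50% loss of cell viability in the single-dose screen, relative to plate controls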
* hit, by the source's call; / = no result shown.

SMILES	aSyn 5UTR inh	TWEAK Fn14 block	HSP90 refold inh	TROY signal inh	HIF-2a block	TRAIL sens C8
COc1ccc2sc(-c3ccc(N(C)C)cc3)c(C#Cc3cncn3C)c2c1	/	-2	/	13	-36	24
COc1ccc(CNc2ccc(N3CCOCC3)cc2)cc1	-55	-8	-7	13	-64	-6
CCc1cc(-c2nnn(-c3cc(C(C)C)ccc3C)c2CC)ccc1-c1cn(CCc2c[nH]c3ccccc23)nn1	/	-3	/	2	-1	18
COc1cc(/C=C(/C#N)c2nc3ccccc3[nH]2)ccc1OCc1ccc(C(=O)O)o1	-16	6	2	-7	6	11
OC[C@@H]1CN(C2CCCC2)C[C@H](n2cnc3c(NC4CC4)ncnc32)O1	/	-11	/	-6	13	-19
O=C(Nc1ccc2c(c1)CCC2)c1ccc(F)cc1	-16	20	16	-48	-179	52*
Cc1cccc(N2CCN(C(=O)c3c(-c4ccccc4)noc3C)CC2)c1C	65*	1	2	10	21	14
Cc1ccccc1C(=O)O/N=C(\N)c1ccncc1	-60	-17	-1	-61	-217	52*
OC(Cc1ccccc1Br)c1ncc(-c2ccc(Cl)cc2)[nH]1 (configuration not stated)	/	-15	/	-16	-146	16
Cc1c(C)c2ccc(OCC(=O)N3CCC(C(=O)O)CC3)cc2oc1=O	34	4	16*	-2	9	12
CS(=O)(=O)N1CCCC(C(=O)NCCc2ccccc2)C1 (configuration not stated)	17	69*	-3	35	9	-8
Cc1ccc(S(=O)(=O)N2C[C@H]3C(=O)C[C@@H]4C(=O)N(c5ccccc5)C(=O)[C@@H]4[C@@H]3C[C@H]2c2cccc(Cl)c2)cc1	/	16	/	18	-1	-1
C=CCn1c(Cn2c(-c3cnccn3)nc3ccccc32)nc2ccccc21	/	-11	/	4	14	10
CCCc1cc(=O)n2[nH]cc(-c3ccc(Cl)cc3)c2n1	71*	33	2	31	5	28
O=C(Nc1ccccc1)c1cc2ccccc2o1	-112	49	13	-10	-68	56*
CC(C)(C)OC(=O)C[C@@H]1C/C=C\C[C@H](CC(=O)NCCO)C(=O)NC[C@@H](c2ccccc2)OC1=O	/	-12	/	-14	3	0
COc1cccc(C(=O)Nc2ccc(-c3nc4ccccc4o3)c(O)c2)c1	-115	6	-2	21	-128	10
Cc1ccc2c(=O)n3c(nc2c1)C(Cc1ccc(O)cc1)NC(=O)c1cc2ccccc2cc1-3 (configuration not stated)	/	8	/	37	1	33
CCC(C)[C@H]1CNC(=O)C(=O)N1CC1CCCCC1 (some centres not stated)	/	-4	/	-24	2	-15
CN(C)Cc1ccccc1CNC(=O)c1ccc(Cl)c(S(=O)(=O)NC2CC2)c1	/	-12	/	6	8	-14
Cc1ccc(NC(=O)Nn2cnnc2)cc1Cl	12	9	-8	3	-2	0
COc1ccc2oc(C(=O)Nc3nc4ccccc4[nH]3)c(C)c2c1	-102	38	5	43	-337	69*
Cc1cc(C(=O)NC2CCCc3c2cnn3-c2ccc(C)c(C)c2)nc(C)n1 (configuration not stated)	-2	-2	3	7	2	3
CCOC(=O)CN1C(=O)SC(CC(=O)Nc2nccs2)C1=O (configuration not stated)	30	67*	3	/	13	60*
COc1cccc(NC(=O)CN(C)C(=O)CCNS(=O)(=O)c2ccc(C)cc2)c1	/	-17	/	6	12	-3
SMILES	aSyn 5UTR inh	TWEAK Fn14 block	HSP90 refold inh	TROY signal inh	HIF-2a block	TRAIL sens C8
COc1ccc(-c2cn[nH]c2-c2ccc(OCc3ccc([N+](=O)[O-])cc3)cc2O)cc1OC	1	83*	6	50	19	12
O=C(Nc1ccc2c(c1)OCCO2)C(c1cc2ccccc2o1)N1CCN(c2ccc(F)cc2)CC1 (configuration not stated)	/	85*	/	85*	-31	-11
O=C(COC(=O)CC1SC(N2CCCC2)=NC1=O)Nc1ccc(Br)cc1 (configuration not stated)	/	-7	/	14	-6	1
COCC(C)n1c(C)cc(C(=O)COC(=O)c2c(NC(C)=O)sc(C)c2C)c1C (configuration not stated)	13	15	/	65*	-9	21
COc1ccc(Sc2ccc(-c3nc4cnccn4c3NC3CCCCC3)cc2OC)cc1	/	62*	/	31	15	23
COc1ccc(NC(=O)Cn2nnc(-c3ccccc3NS(=O)(=O)c3ccccc3)n2)cc1	10	54*	-1	33	28	14
C[C@H](CO)N1C[C@H](C)[C@@H](CN(C)C(=O)c2ccncc2)OCc2cnnn2CCCC1=O	/	23	/	-5	6	-22
COc1ccc(S(=O)(=O)NC(C)C(=O)Nc2ccc3c(c2)OCCO3)cc1OC (configuration not stated)	3	75*	-4	8	4	-8
COCCN1C(=O)CN(S(C)(=O)=O)CC1(C)C(=O)Nc1ccc2c(c1)OCCO2 (configuration not stated)	/	/	/	/	7	11
Cc1cc(Br)cn2c(Cc3ccccc3)c(-c3ccco3)nc12	/	85*	/	6	-130	-15
O=C(CCCN1C(=O)/C(=C/c2cccc(Br)c2)SC1=S)Nc1cccnc1	-57	31	-1	5	49*	40
COc1cc(NC(=O)c2cccnc2)c(Cl)cc1NC(=O)c1ccc(Cl)cc1	-14	10	-2	2	-3	-6
CC(C)(C=O)C1=CC(=O)c2ccccc2C1=O	/	63*	8	70*	42*	0
c1ccc(-c2noc(-c3ccno3)n2)nc1	-22	0	-2	-36	-68	5
Cc1ccc(Cc2c(-c3ccccc3)nc3c4ccccc4ccn23)cc1	/	59*	/	67*	-56	-14
CCOC(=O)c1c(C)nn(-c2ccc(NC(=O)c3cccs3)cc2)c1C	-21	-10	-1	20	-46	4
C=CCn1c(SCC(=O)O)nc2sc(CC)cc2c1=O	5	16	-6	0	13	-8
NC(Cc1ccc(Cl)cc1)c1csc(Nc2ccc(-c3ccccc3)nn2)n1 (configuration not stated)	/	-9	/	-5	0	24

Screening results as filed in PubChem BioAssay.
